Reference: article PMC11062922 (Nature Chemical Biology, 2023)
Like-named read-outs stand apart in the source and are kept apart here.

Tests used:
Set-up in all cases: species or system human, MV4-11 + K-562 + COLO205 + SK-N-BE2 + OVCAR-8
NLK = conditions: read-out: apparent Kd; compound concentrations:100 nM and 1000 nM (sheet 'Samples'); n = 1
PKM = conditions: read-out: apparent Kd; compound concentrations:100 nM and 1000 nM (sheet 'Samples'); n = 1
NQO2 = conditions: read-out: apparent Kd, n = 1
NNT = conditions: read-out: apparent Kd, n = 1
NQO1 = conditions: read-out: apparent Kd, compound concentrations: 100 nM and 1000 nM (sheet 'Samples'), n = 1
RIOK2 = conditions: read-out: apparent Kd; compound concentrations: 100 nM and 1000 nM (sheet 'Samples'), CATDS: 0.53784196223168101; n = 1
OPA1 = conditions: read-out: apparent Kd; compound concentrations:100 nM and 1000 nM (sheet 'Samples'); n = 1
PRKD1 = conditions: read-out: apparent Kd; compound concentrations:100 nM and 1000 nM (sheet 'Samples'); n = 1
MAPK14 = conditions: read-out: apparent Kd, compound concentrations: 100 nM and 1000 nM (sheet 'Samples'), n = 1
MAPKAPK2 = conditions: read-out: apparent Kd, compound concentrations: 100 nM and 1000 nM (sheet 'Samples'), n = 1
MAPK9 = conditions: read-out: apparent Kd; compound concentrations: 100 nM and 1000 nM (sheet 'Samples'), CATDS: 1; n = 1
PDGFRB = conditions: read-out: apparent Kd, compound concentrations: 100 nM and 1000 nM (sheet 'Samples'), n = 1
PIK3CA = conditions: read-out: apparent Kd, compound concentrations: 100 nM and 1000 nM (sheet 'Samples'), n = 1
PDXK = conditions: read-out: apparent Kd, compound concentrations: 100 nM and 1000 nM (sheet 'Samples'), n = 1
STK26 = conditions: read-out: apparent Kd; compound concentrations: 100 nM and 1000 nM (sheet 'Samples'), CATDS: 0.52714165558765103; n = 1
PIK3C3 = conditions: read-out: apparent Kd; compound concentrations: 100 nM and 1000 nM (sheet 'Samples'), CATDS: 0.16198268418526299; n = 1
PIK3CB = conditions: read-out: apparent Kd, compound concentrations: 100 nM and 1000 nM (sheet 'Samples'), n = 1
PIK3CD = conditions: read-out: apparent Kd, compound concentrations: 100 nM and 1000 nM (sheet 'Samples'), n = 1
PIK3CG = conditions: read-out: apparent Kd, compound concentrations: 100 nM and 1000 nM (sheet 'Samples'), n = 1
PRKDC = conditions: read-out: apparent Kd, compound concentrations: 100 nM and 1000 nM (sheet 'Samples'), n = 1
PI4KA = conditions: read-out: apparent Kd, compound concentrations: 100 nM and 1000 nM (sheet 'Samples'), n = 1
[1] = compound concentrations: 100 nM and 1000 nM (sheet 'Samples'), CATDS: 1
[2] = compound concentrations:100 nM and 1000 nM (sheet 'Samples')

O=C(Nc1n[nH]c2cc(-c3cccc(F)c3)ccc12)C1CC1 [SB-735464]
potency estimated from few doses (NLK): 1.81 µM | potency estimated from few doses (PKM): 2.13 µM

CCn1c(-c2nonc2N)nc2ccc(F)cc21 [GW785404X]
potency estimated from few doses (NQO2; [1]): 0.339 µM

CS(=O)(=O)CCNCc1nc(-c2ccc3ncnc(Nc4ccc(OCc5ccccc5)c(Cl)c4)c3c2)cs1.CS(=O)(=O)CCNCc1nc(-c2ccc3ncnc(Nc4ccc(OCc5ccccc5)c(Cl)c4)c3c2)cs1.Cl.Cl [GW582764A]
potency estimated from few doses (NNT; [2]): 2.02 µM | potency estimated from few doses (NQO2; [2]): 1.88 µM

COc1cc(Nc2nccc(N3CCC(NC(=O)c4cc5ccccc5s4)C3)n2)cc(OC)c1OC (stereo not shown) [GSK1379760A]
potency estimated from few doses (NQO2; [1]): 1.03 µM

Cn1cnc2c(N)ncnc21 [SKF-97623]
potency estimated from few doses (NQO2; [1]): 1.3 µM

c1cc(-c2cnn3nc(N4CCOCC4)ccc23)nc(NC2CC2)n1 [GW708336X]
potency estimated from few doses (NQO1; CATDS: 1): 1.54 µM

COc1cccc(-n2nc(C)c3c(N/N=C(\C)c4ccncc4)ncnc32)c1 [GW809885X]
potency estimated from few doses (NNT; compound concentrations: 100 nM and 1000 nM (sheet 'Samples'), CATDS: 0.46713303896147801): 1.6 µM | potency estimated from few doses (RIOK2): 1.2 µM

COC(=O)Nc1nc2cc(Oc3ccc(NC(=O)Nc4cccc(C(=O)O)c4)cc3)ccc2[nH]1.Cl [GW701427A]
potency estimated from few doses (NQO1; CATDS: 1): 1.01 µM

FC(F)(F)c1ccc(-c2nn3ncccc3c2-c2ccnc(Nc3cccc(C(F)(F)F)c3)n2)cc1 [GW828205X]
potency estimated from few doses (OPA1): 1.63 µM | potency estimated from few doses (PRKD1): 1.82 µM

O=c1[nH]c2cc(Nc3ccc(F)cc3F)ccc2n1CC1CCCCC1 [BI00601000]
potency estimated from few doses (MAPK14; CATDS: 0.69333991182184596): 0.0276 µM | potency estimated from few doses (MAPKAPK2; CATDS: 0.39097535171865): 0.0972 µM

COC(=O)c1c(-c2ccccc2)c2cc(Br)ccc2c(=O)n1Cc1ccc(S(C)(=O)=O)cc1 [TPKI-100]
potency estimated from few doses (MAPK9): 1.46 µM

Cl.Cn1c(=O)c(Oc2ccc(F)cc2)cc2cnc(NC3CCOCC3)nc21 [RO3304882-001]
potency estimated from few doses (MAPK14; CATDS: 1): 1.03 µM

Fc1cccc(COc2ccc(Nc3ncnc4sc(-c5cccs5)cc34)cc2Cl)c1 [GW684626B]
potency estimated from few doses (NNT; [2]): 1.21 µM

COc1c(C(N)=O)cc(-c2ccc(Cl)cc2)cc1-c1ccc(S(N)(=O)=O)cc1 [GSK711701A]
potency estimated from few doses (NQO2; [1]): 1.49 µM

C[C@@H](CS(C)(=O)=O)Nc1ncc2cc(Oc3ccc(F)cc3F)c(=O)n(C)c2n1 [RO5044198-000]
potency estimated from few doses (MAPK14; CATDS: 0.48313667011563999): 0.0884 µM | potency estimated from few doses (MAPKAPK2; CATDS: 0.45912582310815703): 0.0974 µM | potency estimated from few doses (NQO1; CATDS: 0.21043150555446399): 1.41 µM

O=C(NCCNc1ccnc(Nc2ccc(F)cc2)n1)Nc1ccccc1F [GSK1379880A]
potency estimated from few doses (PDGFRB; CATDS: 0.36710217729011002): 1.45 µM | potency estimated from few doses (PIK3CA; CATDS: 0.78372192939813501): 0.233 µM

COc1ccc(-c2coc3ncnc(N)c23)cc1 [GW642125X]
potency estimated from few doses (PDGFRB; CATDS: 1): 1.54 µM

Cn1ccc(-c2cccc(Nc3ccnc4cc(-c5nccs5)ccc34)c2)n1 [GW525701_KCGS]
potency estimated from few doses (PDXK; CATDS: 0.47551644164597001): 1.69 µM | potency estimated from few doses (STK26): 1.37 µM

CCn1c(-c2ccoc2)nc2cnccc21 [SB-733887]
potency estimated from few doses (PDXK; CATDS: 1): 1.74 µM

COc1ncc(-c2cc(-c3ncc(CN4C[C@@H](C)O[C@@H](C)C4)o3)c3cn[nH]c3c2)cc1NS(C)(=O)=O [GSK2292767]
potency estimated from few doses (PDXK; CATDS: 9.0064918958082996E-2): 0.779 µM | potency estimated from few doses (PIK3C3): 0.0707 µM | potency estimated from few doses (PIK3CA; CATDS: 0.29964038012822602): 0.00918 µM | potency estimated from few doses (PIK3CB; CATDS: 0.10653178363766699): 0.335 µM | potency estimated from few doses (PIK3CD; CATDS: 0.86289624081171401): 0.000614 µM | potency estimated from few doses (PIK3CG; CATDS: 0.13255621983520199): 0.142 µM | potency estimated from few doses (PRKDC; CATDS: 9.7121910991741403E-2): 0.515 µM

CN(C)S(=O)(=O)c1cc(-c2ccc3nccc(-c4cccc(S(N)(=O)=O)c4)c3c2)cnc1N [GSK1669921A]
potency estimated from few doses (PI4KA; CATDS: 0.112986099678868): 1.3 µM | potency estimated from few doses (PIK3CA; CATDS: 0.37789009746554098): 0.023 µM | potency estimated from few doses (PIK3CB; CATDS: 0.12770502550951299): 0.777 µM | potency estimated from few doses (PIK3CD; CATDS: 0.59190161407117303): 0.00962 µM | potency estimated from few doses (PIK3CG; CATDS: 0.14675867951409499): 0.466 µM | potency estimated from few doses (PRKDC; CATDS: 0.12241161716625901): 0.92 µM

CN(C)CCOc1ccc(-c2cc(-c3ccc(Cl)c(O)c3)c(-c3ccncc3)[nH]2)cc1.CN(C)CCOc1ccc(-c2cc(-c3ccc(Cl)c(O)c3)c(-c3ccncc3)[nH]2)cc1.Cl.Cl [SB-684387-B]
potency estimated from few doses (PI4KA; CATDS: 0.33665131532266801): 1.06 µM | potency estimated from few doses (PIK3CA; CATDS: 0.97128160740856295): 0.016 µM
